The panel holds about 83,000 compounds, 20% with a hit somewhere; the sample as a whole holds those more often.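 Method: cells in 96-well plates; compound added at one concentration; 48 h incubation; percent growth measured; values under 10 scored active.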 Unmarked numbers belong to inactive results. The source made the active and inactive calls.
System: HCT-15 colon
Assay: NCI-60 one-dose screen, 48 h (100 = growth as untreated, 0 = no growth, -100 = all killed)
Conditions: 10 µM
Method: Growth inhibition of the HCT-15 human tumor cell line is measured as a screen for anti-cancer activity. Cells are grown in 96 well plates and exposed to the test compound for 48 hours. Compounds are tested at a single concentration, which is 10^-5 M for most compounds. The reported endpoint is percent growth (GI% or GIPRCNT), where numbers from 0 - 100% represent growth inhibition, and numbers from -100% - 0 represent cell death. For example, a value of 40 represents 60% growth inhibition. A value of 0 means no net growth occurred over the course of the experiment. A value of -40 indicates 40% of cells at the beginning of the experiment died by the end of the experiment. A value of -100 means all cells are dead at the end of the experiment.
NCI-60 Human Tumor Cell Lines Screen was performed using the standard one-dose NCI protocol, which is described in more detail at https://dtp.cancer.gov/discovery_development/nci-60/default.htm.
Compounds with GIPRCNT values below 10 were considered active. Activity score was based on GIPRCNT using the following formula: […]
Score is 0 for GIPRCNT values of 100 or above, 50 for GIPRCNT values of 0, and 100 for GIPRCNT values of -100.

| Structure (SMILES) | growth |
| --- | --- |
| O=[N+]([O-])c1cccc(N=Cc2ccc3c(c2)OCO3)c1 | 122% |
| c1ccc(CO[C@H]2CO[C@H]3[C@@H]2OC[C@H]3OCc2ccccc2)cc1 | 99.1% |
| O=C(c1cccs1)c1ccccc1Cc1ccccc1 | 103% |
| Cc1ccc(-c2nc(/C=C3/C(=O)N(C)c4ccc(F)cc43)c3ccccn23)cc1 | 93% |
| Cn1c([N+](=O)[O-])cnc1/C=C1\Oc2ccc(Cl)cc2C1=O | -8.74% (active) |
| COc1ccccc1/C=C/C(=O)c1ccccc1 | 61.6% |
| COc1ccc(-c2nn(-c3cccc(NC(=O)c4ccc(Cl)c(Cl)c4)c3)cc2-c2ccncc2)cc1Cl | 75.2% |
| O=C1Nc2ccc(Cl)cc2/C1=C\c1c(-c2ccc(Cl)cc2)nc2sc(C3CC3)nn12 | 77.6% |
| CCOC(=O)C1(CC(C)C)CCOC1=O (stereo not given) | 96.7% |
| O=C(N/N=C/c1cc2ccccc2c2ccccc12)c1cc(O)c(O)c(O)c1 | 60% |
| COc1ccc(-c2nnc(-c3c(-c4ccccc4)nc4ncccn34)o2)cc1OC | 100% |
| c1ccc2c(c1)oc1c3cccnc3ccc21 | 95.1% |
| NC1(C(=O)O)CSSC1 | 66.3% |
| CCN(CC)CCC(CNc1c(C)cnc2cc(Cl)ccc12)c1ccc(Cl)c(Cl)c1 (stereo not given) | 32.3% |
| O=C1/C(=C/c2ccc([N+](=O)[O-])s2)Oc2ccccc21 | -15.5% (active) |
| Cc1occc1-c1nnc(SCC(=O)c2ccc(NC(=O)CC(C)C)cc2)o1 | 121% |
| COc1cc(NC(=O)c2sc3nc4c(cc3c2N)C(O)CCC4)cc(OC)c1 (stereo not given) | 60.1% |
| COc1cc2cc3c(nc2cc1OC)CCN3Cc1ccc(NC(=O)Nc2cc(C(F)(F)F)cc(C(F)(F)F)c2)cc1 | 76.1% |
| CC(=O)N(C)c1ccc(Nc2ccc(Nc3ccc(N(C)C(C)=O)cc3)c3c2C(=O)c2ccccc2C3=O)cc1 | 79.8% |
| CN(C)c1ccc(Cc2ccc(N(C)C)cc2Cl)c(Cl)c1 | 101% |

| Structure (SMILES) | growth |
| --- | --- |
| O=S(=O)(NCCCNc1nccc(-c2c(-c3ccc(F)cc3)nc3sccn23)n1)c1ccc(F)cc1 | 38.4% |
| CC/C(C)=C(\C)C(=O)O | 107% |
| O=C(Nc1nc2ccccc2s1)Nc1ccc([N+](=O)[O-])cc1Cl | 87.2% |
| N=c1c2c(-c3ccccc3)c(-c3ccccc3)n(Cc3ccccc3)c2ncn1CCCO | 28.1% |
| N#Cc1ncc(-c2ccc(C(F)(F)F)cc2)c(NCc2cc(C(F)(F)F)cc(C(F)(F)F)c2)n1 | 7.65% (active) |
| CC/C(=C(/c1ccc(OCCN(C)C)cc1)c1ccc(OC(=O)CCCCCCCCC(=O)c2c(C)[nH]c(/C=C3\N=C(c4ccc[nH]4)C=C3OC)c2C)cc1)c1ccccc1 | 58% |
| COc1ccc(C(=O)/C=C/c2cc(-c3cc(OC)c(OC)c(OC)c3)n[nH]2)cc1 | 8.52% (active) |
| CCN1CCC(CCOC)(CN2c3ccccc3Sc3ccc(Cl)cc32)C1 (stereo not given) | 49.1% |
| COc1ccc(Nc2ncnc3c2c(SC)nn3-c2ccccc2)cc1 | 89.2% |
| CSC1=NCCCC1 | 101% |
| COc1ccc(-c2csc(NC(=O)CSc3nc(C)c(-c4ccccc4)n3Nc3ccccc3)n2)cc1 | 44.2% |
| O=C(Nc1cccc(-n2cc(-c3ccncc3)c(-c3ccc(O)c(Cl)c3)n2)c1)c1cccc(C(F)(F)F)c1 | 23.8% |
| COC(=O)C(C(C[N+](=O)[O-])c1ccccc1)=P(c1ccccc1)(c1ccccc1)c1ccccc1 (stereo not given) | 88.9% |
| CCCCCCCC(C)NCCO (stereo not given) | 116% |
| O=c1cc(-c2ccccc2)[nH]n1-c1nc2ccccc2[nH]1 | 30.7% |
| C#Cc1ccc(-n2c(/C=C/c3ccc(Cl)c(F)c3)nc3ncccc3c2=O)cc1 | 2.43% (active) |
| COc1cc(-c2cc(/C=C/C(=O)c3ccc(Cl)c(Cl)c3)[nH]n2)cc(OC)c1OC | 50.9% |
| COc1ccc2c(c1)sc1nc(-c3ccccc3)c(-c3ccc(O)c(OC)c3)n12 | 47.1% |
| COc1ccc(Cl)cc1C(=O)Nc1nc2ccc(Cl)cc2s1 | 86.5% |
| COc1ccc2c(c1OC)O/C(=C\c1ncc([N+](=O)[O-])n1C)C2=O | 1.65% (active) |
